We go through eight molecules from PubChem BioAssay (NCATS).

“And” between values parts separate entries of the source, which are not always exact repeats. Equal entries are not always repeated. Records with an inconclusive call do not appear. More than one record can exist for a structure, and the calls need not agree. The source made the active and inactive calls. Calls come from the whole dose curve; as a rule, active = well fitted curve in the direction sought with a large enough effect; inconclusive = small, poorly fitted or top-dose-only effect, or another doubt; inactive = no such curve, though single readings can be large; an effect the other way counts as inactive or inconclusive.

The subject of assay [1] is MKL-1. As to the kind of experiment: qHTS assay to identify novel small-molecules to repurpose for Merkel cell carcinoma treatment (AID 1296009). Note: nearly all actives have a fitted effect of over 60% in size. Note: potency is the fitted concentration of half-maximal effect. As to conditions: MCC and control cell lines, CellTiter-Glo viability, 72 h; series mostly up to 46 µM. An outline of the steps: (§1)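 Cells were treated for 72 hr at 37 degree celsius with compounds in 8- or 11-point dose response. Viability was read by CellTiter-Glo luminescence, normalized to no-cell (cytotoxicity) and DMSO controls.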
A general note: qHTS replaces the single test concentration by a dilution series.

The test system of assay [2] is UISO. Described as above. The settings on record: MCC and control cell lines, CellTiter-Glo viability, 72 h; series mostly up to 46 µM. An outline of the steps: as §1
Assay [3] deals with WaGa. The description is as above. As to conditions: MCC and control cell lines, CellTiter-Glo viability, 72 h; series mostly up to 46 µM. The method in brief:
as §1
On the technique in general: ATP-based viability assays read luminescence as a measure of living cells.

The subject of assay [4] is C33A. Nature of the assay: Primary qHTS to identify gynecologic anti-cancer compounds using libraries of approved drugs and bioactive compounds (AID 1345084). Note: nearly all actives have a fitted effect of over 55% in size. The settings on record: Gynecologic cancer cell panel viability, ATPlite luminescence, 48 h; series mostly up to 57.5 µM. An outline of the steps:
(§2)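 Measured: luminescence after ATPlite addition (15 min, RT). Exposure: 48 h, 37 C, 5% CO2.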

Assay [5] concerns CAOV3. The description is as above. The settings on record: Gynecologic cancer cell panel viability, ATPlite luminescence, 48 h; series mostly up to 57.5 µM. The method in brief: as §2
Assay [6] concerns CASKI. The assay is described as above. As to conditions: Gynecologic cancer cell panel viability, ATPlite luminescence, 48 h; series mostly up to 57.5 µM. The method in brief: as §2
For assay [7], the system named is Es-2. The description is as above. The settings on record: Gynecologic cancer cell panel viability, ATPlite luminescence, 48 h; series mostly up to 57.5 µM. The method in brief: as §2
Assay [8] deals with HeLa. The assay is described as above. As to conditions: Gynecologic cancer cell panel viability, ATPlite luminescence, 48 h; series mostly up to 57.5 µM. The method in brief:
as §2

Assay [9] deals with Hek293T. The assay is described as above. The settings on record: Gynecologic cancer cell panel viability, ATPlite luminescence, 48 h, control line for the selectivity index; series mostly up to 57.5 µM. The method in brief: as §2
In assay [10] the test system is JEG-3. The description is as above. The settings on record: Gynecologic cancer cell panel viability, ATPlite luminescence, 48 h; series mostly up to 57.5 µM. The method in brief: as §2
In assay [11] the test system is OV90. The description is as above. As to conditions: Gynecologic cancer cell panel viability, ATPlite luminescence, 48 h; series mostly up to 57.5 µM. An outline of the steps:
as §2

For assay [12], the system named is PA-1. The assay is described as above. As to conditions: Gynecologic cancer cell panel viability, ATPlite luminescence, 48 h; series mostly up to 57.5 µM. The method in brief: as §2
Assay [13] concerns Tov-21-G. The description is as above. The settings on record: Gynecologic cancer cell panel viability, ATPlite luminescence, 48 h; series mostly up to 57.5 µM. An outline of the steps: as §2
The test system of assay [14] is Tov112D. Described as above. The settings on record: Gynecologic cancer cell panel viability, ATPlite luminescence, 48 h; series mostly up to 57.5 µM. An outline of the steps:
as §2

Assay [15] can be described thus: Drug repurposing screens with cells derived from glioblastoma tumor samples (AID 1345199). Note: nearly all actives have a fitted effect of over 40% in size. Note: potency is the fitted concentration of half-maximal effect. As to conditions: GBM patient neurospheres viability, ATP luminescence, 48 h. The method in brief:
(§3)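 Four patient lines of CD133+ GBM neurospheres were screened at several concentrations; hits were retested in those lines plus three slower-growing GBM lines, using 48-hour treatment and ATP-based viability.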

Assay [16] has as its system astro. The description is as above. The settings on record: viability, ATP luminescence, 48 h; series mostly up to 45.9 µM. The method in brief: as §3
For assay [17], the system named is MKL-2. Nature of the assay: qHTS assay to identify novel small-molecules to repurpose for Merkel cell carcinoma treatment (AID 1296009). Note: nearly all actives have a fitted effect of over 60% in size. Note: potency is the fitted concentration of half-maximal effect. As to conditions: MCC and control cell lines, CellTiter-Glo viability, 72 h; series mostly up to 46 µM. An outline of the steps:
as §1

Assay [18] is described as follows: qHTS assay to identify inhibitors of the type 1 interferon - major histocompatibility complex class I in skeletal muscle: Counter screen cell viability and HiBit confirmation (AID 1347412). For all read-outs here: nearly all actives have a fitted effect of over 60% in size. Note: potency is the fitted concentration of half-maximal effect. The settings on record: iHSKM muscle cells + IFN-b, HiBiT or CellTiter-Glo, 24 h; for activity change, negative = inhibition: at 45.9 µM (top of the series). An outline of the steps:
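Luminescence read-out: Nano-Glo HiBiT lytic signal from C-terminally HiBiT-tagged HLA-B in CRISPR-edited human myoblasts, plus CellTiter Glo ATP as viability counter screen. IFN-beta 4.0 ng/ml; 24 hrs treatment at 37 C, 5% CO2.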

The subject of assay [19] is NIH3T3. Nature of the assay: qHTS assay to identify novel small-molecules to repurpose for Merkel cell carcinoma treatment (AID 1296009). Note: nearly all actives have a fitted effect of over 60% in size. Note: potency is the fitted concentration of half-maximal effect. As to conditions: MCC and control cell lines, CellTiter-Glo viability, 72 h; at 44.8 µM (top of the series) unless noted. The method in brief: as §1
In assay [20] the test system is SKOV3. As to the kind of experiment: Primary qHTS to identify gynecologic anti-cancer compounds using libraries of approved drugs and bioactive compounds (AID 1345084). Note: nearly all actives have a fitted effect of over 55% in size. As to conditions: Gynecologic cancer cell panel viability, ATPlite luminescence, 48 h; series mostly up to 57.5 µM. An outline of the steps:
as §2

Setting [21] is: at 45.9 µM (top of the series), tumour line B.
[22] abbreviates: at 46.1 µM (top of the series), tumour line C.
% is set by controls: 0 for no effect and ±100 for the full control effect.

In the case of `N=C(N)c1ccc2cc(OC(=O)c3ccc(N=C(N)N)cc3)ccc2c1`, the Potency entry in assay [1], in [2], in assay [4], in assay [5], in assay [6] and in assay [7] was “inactive” throughout. Further, the Potency result in [8], in [9], in [10], in assay [11], in assay [12] and in [13] was “inactive” each time. Also, the Potency entry in [14] and in [16] was “inactive” throughout. For the same molecule, in assay [3], the Potency result is “inactive and 26.6 µM (active)”. Moreover, the activity, negative = cell killing is -0.17% (inactive) in assay [15] (setting [21]); -17% (inactive) in assay [15] (at 45.9 µM (top of the series), tumour line D); 10% (inactive) in assay [15] (setting [22]).

`O=Nc1c(-c2c(O)[nH]c3cc(Br)ccc23)[nH]c2ccccc12`: the Potency is 16.6 µM (active) in assay [17], 0.059 µM (active) in assay [2] and 22.2 µM (active) in assay [18] (HiBiT).

As to `COCCCN1CCC(NC(=O)c2cc(Cl)c(N)c3c2OCC3)CC1`, the Potency entry in assay [4], in assay [5], in assay [6], in assay [7], in [8] and in [9] was “inactive” in each case. Moreover, the Potency result in [10], in assay [11], in assay [12], in assay [13] and in assay [14] was “inactive” each time.

Take `NC(=NCc1ccccc1)NC(=O)c1nc(Cl)c(N)nc1N`: the Potency entry in [1], in [2] and in [3] was “inactive” each time. In addition, the activity change, negative = inhibition in assay [18] (HiBiT) was -27.7% (inactive); in assay [18] (Viability), -20.2% (inactive).

With `CCCCC(CC)COC(=O)C(C#N)=C(c1ccccc1)c1ccccc1` (stereo not drawn), the Potency entry in assay [1], in assay [3], in assay [4], in [5], in assay [6] and in [7] was “inactive” in each case. Also, the Potency entry in [8], in [9], in assay [10], in assay [11], in [12] and in [20] was “inactive” each time. Further, the Potency entry in [13], in assay [14] and in assay [16] was “inactive” each time. In assay [19], the call was inactive.

Turning to `CN(C)[C@@H](CCOc1cccc2ccccc12)c1ccccc1`, the Potency result in [1], in [2], in assay [4], in assay [5], in [6] and in assay [7] was “inactive” each time. For the same molecule, the Potency entry in [8], in [10], in assay [12], in assay [13] and in assay [14] was “inactive” each time.

On to `COC1=C(OC)C(=O)C(CCCCCCCCCCO)=C(C)C1=O`, for which, in assay [1], the Potency is 15 µM (active). In assay [19], the molecule was classed as inactive. Moreover, the Potency entry in assay [5], in assay [6], in assay [8], in assay [11], in assay [20] and in [13] was “inactive” in each case. The activity, negative = cell killing in assay [15] (setting [21]) was -9.04% (inactive); in [15] (setting [22]), 1.43% (inactive).

Consider `CCCCCCCCOc1ccccc1C(=O)Nc1ccc(C(=O)OCC[N+](C)(CC)CC)cc1`, for which the Potency in assay [17] was 16.6 µM (active) and 5.96 µM (active); in assay [2] it was 15 µM (active); in assay [3] it was 29.9 µM (active); in assay [15] (tumour line A), 14.1 µM (active); in [15] (tumour line B), 17.8 µM (active). Moreover, the Potency entry in assay [4], in assay [7], in [8], in [9], in assay [10] and in assay [11] was “inactive” in each case. Also, the Potency entry in assay [13] and in [14] was “inactive” in each case. In addition, the activity, negative = cell killing in assay [15] (setting [22]) was -98.5% (inactive).
